For the first assay, the system named is Tyrosine-protein kinase ABL1 (Homo sapiens), P00519 [H396P]. Particulars: at 0.1 µM.
Consider `c1ccc(COc2ccc(Nc3ncnc4ccc(-c5ccco5)cc34)cc2)cc1`, for which the inhibition was 0.16%.

On to `COc1ccc2c(-c3ccnc(Nc4cccc(OC(F)(F)F)c4)n3)cnn2n1`, for which the inhibition was 3.04%.

Consider `CN1CCC(n2cnc(-c3ccc(F)cc3)c2-c2ccnc(N)n2)CC1`, for which the inhibition was 2.82%.

Regarding `COc1ccc(-c2cc(-c3c[nH]nc3-c3ccccn3)ccn2)cc1`, the inhibition stood at 20.2%.

Take `Cc1cccc(Nc2ncc(-c3ccccc3)o2)c1`: the inhibition stood at 5.02%.

In the case of `COC(=O)c1sc(-n2cnc3cc(OC)c(OC)cc32)cc1OCc1ccccc1C(F)(F)F`, the inhibition worked out at 5.82%.

As to `N#Cc1c(NC(=O)CN2CCOCC2)sc2c1CCCC2`, the inhibition was determined as 2.48%.

As to `COc1ccc(-c2cc3c(N)ncnc3o2)cc1`, the inhibition was -0.22%.

As for `N#Cc1c(NC(=O)c2ccc(F)cc2)sc2c1CCCC2`, the inhibition was -0.63%.

As to `Cc1ccc2c(-c3ccnc(Nc4ccccc4)n3)c(-c3ccc(F)cc3)nn2n1`, the inhibition came to 7.21%.

With `CNC(=O)c1cc(-c2ccc(F)cc2)cc(-c2ccc(S(=O)(=O)N3CCCC3)cc2)c1N`, the inhibition turned out to be 3.29%.

With `Cc1ccc(O)cc1Nc1ccnc2cc(-c3ccccn3)ccc12`, the inhibition is 94.7%.

Take `CCc1nn2ncccc2c1-c1ccnc(NC2CC2)n1`: the inhibition turned out to be 3.05%.

With `CCCN1CCC(c2ccc(Nc3nc(Nc4cc(F)ccc4C(N)=O)c4cc[nH]c4n3)c(OC)c2)CC1`, the inhibition amounted to 4.63%.

Consider `Fc1ccc(-c2nn3ccccc3c2-c2ccncc2)cc1`, for which the inhibition is 1.59%.

On to `O=C(O[C@H]1CN[C@H](C#Cc2cc3ncnc(Nc4ccc(Cc5ccccc5)cc4)c3s2)C1)N1CCOCC1`, for which the inhibition is -0.52%.

Regarding `COc1ccc(-c2nn3ncccc3c2-c2ccnc(Nc3ccc4c(c3)OCCO4)n2)cc1`, the inhibition came to 3.27%.

Turning to `CN(C)CCOc1ccc(-c2nc(-c3ccncc3)c(-c3ccc4c(c3)CC/C4=N\O)[nH]2)cc1`, the inhibition came out at 8.42%.

For the molecule `CCN1CCC(CC(=O)Nc2n[nH]c3nnc(-c4cccc(F)c4F)cc23)CC1`, the inhibition turned out to be 2.63%.

In the case of `COc1cccc(-c2c[nH]c3c(N/N=C/c4ccncc4)ncnc23)c1`, the inhibition turned out to be 76.2%.

In the case of `Fc1ccc(-c2nn3ncccc3c2-c2ccnc(Nc3ccc4c(c3)OCCO4)n2)cc1`, the inhibition was 25.5%.

Turning to `COc1cc(Nc2nccc(Nc3ccc4c(C)n[nH]c4c3)n2)cc(OC)c1OC`, the inhibition turned out to be 30.1%.

On to `CC(C)COC(=O)c1ccc2c(c1)/C(=C/Nc1ccc(S(N)(=O)=O)cc1)C(=O)N2`, for which the inhibition came out at 4.36%.

For the molecule `NS(=O)(=O)c1ccc(N/N=C2\C(=O)Nc3ccc4ncccc4c32)cc1`, the inhibition came to 8.88%.

As to `COc1cc(N2CCN(C(C)C)CC2)ccc1Nc1nc(Nc2ccc(F)cc2C(N)=O)c2cc[nH]c2n1`, the inhibition came to 1.72%.

As for `CCn1c(-c2nonc2N)nc2c(C#CC(C)(C)O)ncc(OC3CCNCC3)c21`, the inhibition was found to be 2.05%.

Consider `CNC(=O)c1cccc(C#Cc2cncnc2Nc2ccc(OCc3cccc(F)c3)c(Cl)c2)c1`, for which the inhibition is 0.79%.

Turning to `Fc1cccc(COc2ccc(Nc3ncnc4sc(-c5ccco5)cc34)cc2Cl)c1`, the inhibition is 3.3%.

With `c1ccc(-c2nc3n(c2-c2ccc4c(c2)OCO4)CCC3)nc1`, the inhibition is 0.35%.

`O=S(=O)(CCNCc1ccc(-c2ccc3ncnc(Nc4ccc(OCc5cccc(F)c5)c(Cl)c4)c3c2)o1)c1ccccc1`: the inhibition was 5.17%.

With `COc1cc(/C=N/Nc2ncnc3[nH]ncc23)ccc1O`, the inhibition was determined as 45.9%.

As to `CS(=O)(=O)CCNCc1coc(-c2ccc3ncnc(Nc4ccc(OCc5ccccc5)cc4)c3c2)c1`, the inhibition came to 4.11%.

Turning to `COc1cc2c(cc1Nc1nc(Nc3ccsc3C(N)=O)c3cc[nH]c3n1)N(C(=O)CN(C)C)CCC2(C)C`, the inhibition came to 4.5%.

The test system is the same in a further assay. Particulars: at 1 µM.
In the case of `c1ccc(COc2ccc(Nc3ncnc4ccc(-c5ccco5)cc34)cc2)cc1`, the inhibition worked out at 0.64%.

On to `COc1ccc2c(-c3ccnc(Nc4cccc(OC(F)(F)F)c4)n3)cnn2n1`, for which the inhibition was determined as 15.7%.

Consider `CN1CCC(n2cnc(-c3ccc(F)cc3)c2-c2ccnc(N)n2)CC1`, for which the inhibition is 11.9%.

`COc1ccc(-c2cc(-c3c[nH]nc3-c3ccccn3)ccn2)cc1`: the inhibition worked out at 64.2%.

As for `Cc1cccc(Nc2ncc(-c3ccccc3)o2)c1`, the inhibition stood at 19.4%.

On to `COC(=O)c1sc(-n2cnc3cc(OC)c(OC)cc32)cc1OCc1ccccc1C(F)(F)F`, for which the inhibition came to 18.2%.

As for `N#Cc1c(NC(=O)CN2CCOCC2)sc2c1CCCC2`, the inhibition is 5.61%.

`COc1ccc(-c2cc3c(N)ncnc3o2)cc1`: the inhibition was 11%.

Consider `N#Cc1c(NC(=O)c2ccc(F)cc2)sc2c1CCCC2`, for which the inhibition turned out to be 0.11%.

Regarding `Cc1ccc2c(-c3ccnc(Nc4ccccc4)n3)c(-c3ccc(F)cc3)nn2n1`, the inhibition was 36%.

For `CNC(=O)c1cc(-c2ccc(F)cc2)cc(-c2ccc(S(=O)(=O)N3CCCC3)cc2)c1N`, the inhibition turned out to be 3.32%.

Regarding `Cc1ccc(O)cc1Nc1ccnc2cc(-c3ccccn3)ccc12`, the inhibition stood at 97.2%.

With `CCc1nn2ncccc2c1-c1ccnc(NC2CC2)n1`, the inhibition came to 6.43%.

Consider `CCCN1CCC(c2ccc(Nc3nc(Nc4cc(F)ccc4C(N)=O)c4cc[nH]c4n3)c(OC)c2)CC1`, for which the inhibition turned out to be 8.82%.

On to `Fc1ccc(-c2nn3ccccc3c2-c2ccncc2)cc1`, for which the inhibition is 4.98%.

As to `O=C(O[C@H]1CN[C@H](C#Cc2cc3ncnc(Nc4ccc(Cc5ccccc5)cc4)c3s2)C1)N1CCOCC1`, the inhibition came to 0.08%.

As for `COc1ccc(-c2nn3ncccc3c2-c2ccnc(Nc3ccc4c(c3)OCCO4)n2)cc1`, the inhibition is 34.6%.

As for `CN(C)CCOc1ccc(-c2nc(-c3ccncc3)c(-c3ccc4c(c3)CC/C4=N\O)[nH]2)cc1`, the inhibition stood at 34.1%.

With `CCN1CCC(CC(=O)Nc2n[nH]c3nnc(-c4cccc(F)c4F)cc23)CC1`, the inhibition worked out at 4.15%.

On to `COc1cccc(-c2c[nH]c3c(N/N=C/c4ccncc4)ncnc23)c1`, for which the inhibition turned out to be 93.6%.

Turning to `Fc1ccc(-c2nn3ncccc3c2-c2ccnc(Nc3ccc4c(c3)OCCO4)n2)cc1`, the inhibition was determined as 69.9%.

With `COc1cc(Nc2nccc(Nc3ccc4c(C)n[nH]c4c3)n2)cc(OC)c1OC`, the inhibition is 78.3%.

For `CC(C)COC(=O)c1ccc2c(c1)/C(=C/Nc1ccc(S(N)(=O)=O)cc1)C(=O)N2`, the inhibition came out at 26.6%.

With `NS(=O)(=O)c1ccc(N/N=C2\C(=O)Nc3ccc4ncccc4c32)cc1`, the inhibition was 47.7%.

For `COc1cc(N2CCN(C(C)C)CC2)ccc1Nc1nc(Nc2ccc(F)cc2C(N)=O)c2cc[nH]c2n1`, the inhibition was 2.38%.

Take `CCn1c(-c2nonc2N)nc2c(C#CC(C)(C)O)ncc(OC3CCNCC3)c21`: the inhibition stood at 2.1%.

As to `CNC(=O)c1cccc(C#Cc2cncnc2Nc2ccc(OCc3cccc(F)c3)c(Cl)c2)c1`, the inhibition stood at 1.44%.

With `Fc1cccc(COc2ccc(Nc3ncnc4sc(-c5ccco5)cc34)cc2Cl)c1`, the inhibition worked out at 5.3%.

Turning to `c1ccc(-c2nc3n(c2-c2ccc4c(c2)OCO4)CCC3)nc1`, the inhibition was 2.48%.

Turning to `O=S(=O)(CCNCc1ccc(-c2ccc3ncnc(Nc4ccc(OCc5cccc(F)c5)c(Cl)c4)c3c2)o1)c1ccccc1`, the inhibition stood at 6.8%.

With `COc1cc(/C=N/Nc2ncnc3[nH]ncc23)ccc1O`, the inhibition was 87.6%.

As to `CS(=O)(=O)CCNCc1coc(-c2ccc3ncnc(Nc4ccc(OCc5ccccc5)cc4)c3c2)c1`, the inhibition came to 4.46%.

Consider `COc1cc2c(cc1Nc1nc(Nc3ccsc3C(N)=O)c3cc[nH]c3n1)N(C(=O)CN(C)C)CCC2(C)C`, for which the inhibition was determined as 2.9%.

As a reminder, the inhibition is the drop in the measured response relative to a control, in per cent.
